Screening results: PubChem BioAssay, National Center for Advancing Translational Sciences (NCATS)
A selection: hits, their analogues and other compounds. The true share with any hit is near 10%.
hNpr1 antagonist: blocks ANP-stimulated signaling of human Npr1 receptor | P16066 | HEK293 hNpr1 GloSensor cGMP, ANP-stimulated luminescence | Potency, µM (doses to about 46.3 µM), for the others: at the top dose activity change, negative = inhibition, usual class: inhibitors | actives 1.6% (n = 76,000) | AID 1347048; calls by dose curve; also: nearly all actives have a fitted effect of over 60% in size
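Compound pre-incubated 30 min at room temperature on GloSensor-loaded HEK293 cells stably carrying hNpr1 and the pGS-40F cGMP biosensor. Stimulation uses hNppA at 0.1 nM final; luminescence is taken at baseline and 20 min post-agonist.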
HEK cytotox: cytotoxic compounds in HEK 293 cells; AID 1345083; actives 6.6% (n = 94,000); HEK 293 viability, ATP luminescence (CellTiter-Glo), 48-72 h; Potency, µM (highest dose often 115 µM), inactives show at the top dose activity change, negative = cytotoxicity, most hits filed as inhibitors; also: nearly all actives have a fitted effect of over 60% in size
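Cytotoxicity was scored by loss of ATP-coupled luminescence (CellTiter-Glo) in HEK 293 cells. Compound treatment ran 48 or 72 hr at 37 degree Celsius, 5% CO2, 95% humidity.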
Luciferase inh: Photinus pyralis luciferase inhibition | P08659 | actives 2.5% (n = 76,000) | purified P. pyralis luciferase, luminescence, biochemical | Potency, µM (doses to about 115 µM), actives largely listed as inhibitors | AID 1347043; also: nearly all actives have a fitted effect of over 65% in size
Target sequence (P08659 whole entry, looked up): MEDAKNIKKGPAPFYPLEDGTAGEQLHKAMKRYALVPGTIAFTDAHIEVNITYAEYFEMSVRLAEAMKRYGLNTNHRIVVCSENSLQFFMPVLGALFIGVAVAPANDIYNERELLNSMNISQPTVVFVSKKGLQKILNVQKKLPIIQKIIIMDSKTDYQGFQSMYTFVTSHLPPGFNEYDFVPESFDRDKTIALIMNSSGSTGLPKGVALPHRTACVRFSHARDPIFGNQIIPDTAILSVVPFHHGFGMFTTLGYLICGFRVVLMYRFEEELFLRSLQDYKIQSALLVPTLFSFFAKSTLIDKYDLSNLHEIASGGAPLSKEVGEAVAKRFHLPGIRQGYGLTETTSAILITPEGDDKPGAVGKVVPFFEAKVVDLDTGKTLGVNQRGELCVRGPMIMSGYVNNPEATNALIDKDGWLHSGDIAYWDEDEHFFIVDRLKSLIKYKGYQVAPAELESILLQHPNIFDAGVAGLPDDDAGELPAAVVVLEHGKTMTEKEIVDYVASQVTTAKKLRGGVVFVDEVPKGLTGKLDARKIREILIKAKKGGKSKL
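Inhibitors were tested against purified firefly luciferase in a biochemical, low-substrate format (both substrates at 10uM) and luminescence measured with a CCD imager.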
3T3 cytotox: kills NIH 3T3 cells; Potency, µM (titrated, usually from 96.7 µM), for the others: at the highest dose activity change, negative = cytotoxicity, most hits filed as inhibitors; NIH 3T3 viability, CellTiter-Glo ATP luminescence, 48-72 h; AID 1345082; actives 4.3% (n = 94,000); also: nearly all actives have a fitted effect of over 55% in size
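Luminescent ATP readout (CellTiter-Glo, 10 min RT) after 48 or 72 hr compound exposure of NIH 3T3 cells seeded at 400 cells/well in 1536-well format; quantitative HTS.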
GPT2 inhibitor: inhibitors of human GPT2 alanine aminotransferase | Q8TD30 | Recombinant GPT2, coupled pyruvate oxidase/HRP Amplex Red fluorescence | Potency, µM (titrated, usually from 57.7 µM), inactives show at the highest dose activity change, negative = inhibition, actives largely listed as inhibitors | actives 0.25% (n = 100,000) | AID 1671188; also: nearly all actives have a fitted effect of over 60% in size
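Fluorescence of coupled pyruvate oxidase/HRP/Amplex Red system (50uM Amplex, 30 min, dark) reports pyruvate formed by GPT2. Enzyme reaction: 10ng/uL GPT2, 2mM L-alanine, 250uM a-KG, 30 min room temperature, pH 7.5; 50uM AOA control.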
* hit, by the source's call; i = inactive; ? = inconclusive; . = no result shown; [ ] = dose if it differs, or a comment. Unless noted, calls follow the shape of the dose curve; as a rule, active = well fitted curve in the direction sought with a large enough effect; inconclusive = small, poorly fitted or top-dose-only effect, or another doubt; inactive = no such curve, though single readings can be large; an effect the other way counts as inactive or inconclusive. % is scaled to controls: 0 for no effect and ±100 for the full control effect; potency is read from the fitted curve at half-maximal effect.

SMILES	hNpr1 antagonist	HEK cytotox	Luciferase inh	3T3 cytotox	GPT2 inhibitor
CN(C)c1ccc(C(=O)NC[C@H]2C[C@@H]3CCN2C[C@@H]3c2cc(C3CCCCC3)nn2C)cc1	2%	?	i	?	i
CCCNC(=O)OC[C@H]1C[C@@H]2CCN1C[C@@H]2c1cc(-c2ccccc2OC)nc(C)n1	5%[70.6 µM]	?	i	63µM*	-9%[88.5 µM]
COc1cc2c(cc1OCC1CC1)NC(=O)C21CCN(C(=O)c2cccnc2)CC1	3%[70.6 µM]	-16%[172 µM]	i	25µM*	-23%[88.5 µM]
O=C(O)CCC(=O)N1C[C@@H]2C[C@H](C1)c1ccc(-c3ccc(Cl)cc3)c(=O)n1C2	0%[70.6 µM]	2%[172 µM]	i	i	i
COc1cc2c(cc1OCc1ccncc1)NC(=O)C21CCN(CC2CC2)CC1	6%[70.6 µM]	-23%[172 µM]	i	100µM*	1%[88.5 µM]
Cn1nc(C2CCCCC2)cc1[C@H]1CN2CC[C@H]1C[C@@H]2CNC(=O)c1cccs1	-2%[70.6 µM]	100µM*	i	?	-10%[88.5 µM]
COc1ccc2c3c1O[C@H]1[C@@H](O)C=C[C@H]4[C@@H](C2)N(C)CC[C@@]341	.	.	.	.	i
c1ccc(Nc2cc3c(cn2)CN(CC2CC2)CCN3)cc1	4%[70.6 µM]	35µM*	35µM*	?	4%[88.5 µM]
CCc1cnc(N2CCC3(CC2)C(=O)Nc2cc(OC4CCCC4)c(OC)cc23)nc1	-1%[70.6 µM]	79µM*	i	?	-7%[88.5 µM]
NCC(O)c1cc(O)c(O)cc1F (stereo unspecified)	.	.	.	.	10µM*
COc1cc2c(cc1OCc1ccccc1)N([S+](=O)([O-])c1cn(C)cn1)CC21CCN(C)CC1	-2%	?	i	?	i
Cc1nc(-c2ccco2)cc([C@H]2CN3CC[C@H]2C[C@@H]3CNC(=O)C2CC2)n1	1%[70.6 µM]	-4%[172 µM]	i	0%[174 µM]	-13%[88.5 µM]
COc1ccc(-c2cc([C@H]3CN4CC[C@H]3C[C@@H]4COC(=O)Nc3ccccc3)n(C)n2)cc1	-6%	?	i	20µM*	i
COc1cc2c(cc1Oc1cccc(N(C)C)c1)NC(=O)C21CCN(Cc2nccn2C)CC1	-23%	?	i	-18%	0%
Cc1cccc([C@H]2C[C@@H](O)[C@@H](O)[C@@H]2NCC2CCCC2)c1	-28%[70.6 µM]	50µM*	i	89µM*	-35%[88.5 µM]
O=c1c(-c2cccs2)ccc2n1C[C@H]1C[C@@H]2CN(Cc2cc3ccccc3o2)C1	-20%[70.6 µM]	89µM*	i	?	i
CC(C)CCN(C1CCNCC1)C1CCOCC1	2%	-15%	i	-3%	i
Cc1ccc(C(=O)NC[C@H]2C[C@@H]3CCN2C[C@@H]3c2cc(-c3ccccc3)nn2C)cc1	5%[70.6 µM]	?	i	?	i
CCc1cnc(N2CCC3(CC2)C(=O)Nc2cc(OCc4ccccc4)c(OC)cc23)nc1	-1%	?	i	?	?
O=C(CCc1nc2ccccc2s1)N1[C@H]2CC[C@@H]1c1cnc(-c3ccc(F)cc3)nc1C2	0.71µM*	40µM*	i	-26%	i
Cc1ncc2c(n1)C[C@@H]1CC[C@H]2N1C(=O)NCCc1ccccc1	.	i	.	i	-1%
CC(C)NC(=O)OC[C@H]1C[C@@H]2CCN1C[C@@H]2c1cc(-c2ccc(F)cc2)nn1C	-2%[70.6 µM]	112µM*	i	?	4%[88.5 µM]
COc1cc2c(cc1OCC1CCCC1)N([S+](=O)([O-])c1cccc(C(F)(F)F)c1)CC21CCN(CC(=O)O)CC1	2%	45µM*	i	40µM*	i
CCOC(=O)[C@@H]1[C@H]2c3ccccc3N(CCOC)C(=O)[C@H]2N(C(=O)OCC)[C@@H]1c1ccccc1	.	?	.	-27%	.
Cc1noc(C)c1S(=O)(=O)N1[C@H]2CC[C@@H]1c1cnc(-c3ccc(F)cc3)nc1C2	?	45µM*	i	?	i
SMILES	hNpr1 antagonist	HEK cytotox	Luciferase inh	3T3 cytotox	GPT2 inhibitor
O=C(N1CCCC1)N1C2CCC1CN(Cc1cccnc1)C2	.	-27%	.	-22%	?
COc1ccccc1-c1cc([C@H]2CN3CC[C@H]2C[C@@H]3CNS(C)(=O)=O)n(C)n1	7%[70.6 µM]	i	i	-13%[174 µM]	-4%[88.5 µM]
CN(C)Cc1cn(C[C@H]2CC3CCN2C[C@@H]3C(=O)NC2CCCCC2)nn1 (stereo partly specified)	0%[70.6 µM]	-1%[172 µM]	i	-1%[174 µM]	0%[88.5 µM]
COc1cc2c(cc1OCc1ccccc1)NC(=O)C21CCN(CC2CC2)CC1	-1%[70.6 µM]	40µM*	?	32µM*	3%[88.5 µM]
CC(C)CN1Cc2ccccc2-n2ccnc2C12CCN(C(=O)C(C)C)CC2	-3%	?	i	-22%	-16%
COc1cc2c(cc1OC1CCCC1)NC(=O)C21CCN(Cc2ccccc2)CC1	-14%[70.6 µM]	?	i	89µM*	3%[88.5 µM]
COc1ccc(S(=O)(=O)N2C[C@@H]3C[C@H](C2)c2c(-c4cccs4)ccc(=O)n2C3)cc1	1%	-5%	i	i	i
CC(=O)NC[C@H]1C[C@@H]2CCN1C[C@@H]2c1cc(-c2ccc3ccccc3c2)nn1C	3%[70.6 µM]	56µM*	?	32µM*	3%[88.5 µM]
Cc1ccccc1-c1cnc2[nH]cc(CC(=O)N3CCN(C)CC3)c2c1	2%[70.6 µM]	?	i	?	1%[88.5 µM]
COc1cc2c(cc1OCC1CC1)NC(=O)C21CCN(Cc2nccs2)CC1	-12%[70.6 µM]	?	i	?	-14%[88.5 µM]
Cn1cc(CN2CCOC[C@H](O)C2)c2ccccc21	4%[70.6 µM]	63µM*	i	89µM*	-9%[88.5 µM]
COCC(=O)NC[C@H]1C[C@@H]2CCN1C[C@@H]2c1cc(-c2ccc3ccccc3c2)nn1C	-1%[70.6 µM]	50µM*	?	35µM*	-4%[88.5 µM]
C[C@@H]1C[C@@H](O)[C@]2(O)O[C@@H]3C[C@@]4(C=O)C(CC[C@@H]5C4CC[C@]4(C)[C@@](O)(C6=CC(=O)OC6)CC[C@]54O)C[C@H]3OC2O1 (stereo partly specified)	.	.	.	.	i
COc1cc2c(cc1OC1CCCC1)NC(=O)C21CCN(c2ncccn2)CC1	0%[70.6 µM]	100µM*	i	?	5%[88.5 µM]
COc1ccc(-c2cc([C@H]3CN4CC[C@H]3C[C@@H]4CNC(=O)NCc3ccccc3)n(C)n2)cc1	-3%	?	i	?	-8%
O=C1NCCCCCCN(Cc2cccnc2)[C@H]2CCC[C@@H]12	1%	-12%	i	?	i
COCC(C(=O)OC1CC2CCC(C1)N2C)c1ccccc1 (stereo unspecified)	.	.	.	.	i
Cc1nc(-c2cccs2)cc([C@H]2CN3CC[C@H]2C[C@@H]3CNC(=O)c2ccc(N(C)C)cc2)n1	1%	35µM*	i	22µM*	4%
